From publication PMC7862700, “An all-to-all approach to the identification of sequence-specific readers for epigenetic DNA modifications on cytosine”

Key:
Experiment in all cases: DAPPL (digital affinity profiling via proximity ligation, sequencing); 10 mM Tris-HCl pH 7.5, 50 mM NaCl, 1 mM DTT, 4% glycerol, room temperature, 30 min; GST-TFs on glutathione beads, 16-mer random dsDNA library, 0.1% formaldehyde crosslink after washing; high values mean tight binding
Settings in all cases: protein: recombinant; tags: N-terminal GST; dsDNA, one strand shown
FLI1 = biological target: T1, FLI1 (Homo sapiens, UniProt Q01543 1-452)
T1 sequence: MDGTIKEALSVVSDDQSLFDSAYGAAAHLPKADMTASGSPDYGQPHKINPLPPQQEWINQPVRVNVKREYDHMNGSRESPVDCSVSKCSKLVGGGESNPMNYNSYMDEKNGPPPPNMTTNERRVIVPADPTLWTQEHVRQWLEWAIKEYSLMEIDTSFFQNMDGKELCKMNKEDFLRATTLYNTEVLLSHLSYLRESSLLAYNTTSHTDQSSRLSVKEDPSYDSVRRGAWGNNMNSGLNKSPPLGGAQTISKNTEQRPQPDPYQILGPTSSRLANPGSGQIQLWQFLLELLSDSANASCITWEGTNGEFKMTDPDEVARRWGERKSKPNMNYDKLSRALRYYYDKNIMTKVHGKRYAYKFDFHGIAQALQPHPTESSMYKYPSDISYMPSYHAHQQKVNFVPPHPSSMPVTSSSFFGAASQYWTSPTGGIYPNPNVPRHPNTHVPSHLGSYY
Method in brief: (§1)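 Pools were built from human transcription factors expressed in yeast as GST fusions, captured on glutathione beads and DNA-barcoded, along with a tag-only sample. Incubation with 200 nmole of a 16-mer random double-stranded DNA library lasted 30 min at room temperature in Tris/NaCl/DTT/glycerol buffer, and was followed by washing, 0.1% formaldehyde crosslinking, proximity ligation, PCR amplification and Illumina NextSeq500 sequencing. Binding signal is the quotient of each hexamer's read frequency for a factor and its frequency for the tag-only sample.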

ELK1 = biological target: T2, ELK1 (Homo sapiens, UniProt P19419 1-428)
T2 sequence: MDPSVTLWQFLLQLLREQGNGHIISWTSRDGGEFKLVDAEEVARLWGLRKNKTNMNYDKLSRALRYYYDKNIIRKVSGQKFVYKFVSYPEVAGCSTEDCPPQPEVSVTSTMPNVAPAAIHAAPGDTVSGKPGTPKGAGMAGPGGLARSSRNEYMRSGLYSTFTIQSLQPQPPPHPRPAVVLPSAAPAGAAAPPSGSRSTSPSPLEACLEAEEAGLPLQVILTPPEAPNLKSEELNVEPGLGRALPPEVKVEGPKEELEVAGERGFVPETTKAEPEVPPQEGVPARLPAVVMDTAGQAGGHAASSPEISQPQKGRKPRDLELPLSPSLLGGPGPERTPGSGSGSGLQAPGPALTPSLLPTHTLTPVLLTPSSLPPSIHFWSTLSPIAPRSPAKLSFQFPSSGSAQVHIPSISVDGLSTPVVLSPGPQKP
Method in brief: as §1

GABPA = biological target: T3, GABPA (Homo sapiens, UniProt Q06546 1-454)
T3 sequence: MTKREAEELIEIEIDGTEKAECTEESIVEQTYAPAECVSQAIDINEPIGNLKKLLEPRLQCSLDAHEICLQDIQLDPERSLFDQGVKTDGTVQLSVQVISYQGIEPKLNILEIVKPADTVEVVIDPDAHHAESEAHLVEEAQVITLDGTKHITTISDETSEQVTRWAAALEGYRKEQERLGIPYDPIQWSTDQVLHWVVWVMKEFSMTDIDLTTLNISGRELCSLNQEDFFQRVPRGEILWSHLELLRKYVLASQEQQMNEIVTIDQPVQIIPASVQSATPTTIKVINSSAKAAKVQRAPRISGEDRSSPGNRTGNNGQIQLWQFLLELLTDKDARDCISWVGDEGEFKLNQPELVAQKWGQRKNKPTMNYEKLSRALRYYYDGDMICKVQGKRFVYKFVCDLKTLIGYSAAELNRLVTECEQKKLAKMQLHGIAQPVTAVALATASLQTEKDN
Method in brief: as §1

ERG = biological target: T4, ERG (Homo sapiens, UniProt P11308 1-479)
T4 sequence: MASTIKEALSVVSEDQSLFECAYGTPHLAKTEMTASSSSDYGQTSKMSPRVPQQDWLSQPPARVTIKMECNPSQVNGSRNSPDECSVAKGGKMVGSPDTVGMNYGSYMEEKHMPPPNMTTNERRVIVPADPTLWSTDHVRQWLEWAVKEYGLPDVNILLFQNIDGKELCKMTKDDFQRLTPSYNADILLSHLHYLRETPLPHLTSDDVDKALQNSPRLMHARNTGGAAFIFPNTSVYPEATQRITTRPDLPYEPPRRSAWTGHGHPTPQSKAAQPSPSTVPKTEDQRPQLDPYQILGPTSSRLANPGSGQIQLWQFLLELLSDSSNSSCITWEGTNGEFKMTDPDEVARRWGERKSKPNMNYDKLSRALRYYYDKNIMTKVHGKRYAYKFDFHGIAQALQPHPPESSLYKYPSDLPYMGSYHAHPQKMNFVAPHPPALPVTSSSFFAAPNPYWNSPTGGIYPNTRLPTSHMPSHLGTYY
Method in brief: as §1

ELF1 = ELF1 (Homo sapiens, UniProt P32519 1-619)
Sequence of ELF1 (P32519 whole entry): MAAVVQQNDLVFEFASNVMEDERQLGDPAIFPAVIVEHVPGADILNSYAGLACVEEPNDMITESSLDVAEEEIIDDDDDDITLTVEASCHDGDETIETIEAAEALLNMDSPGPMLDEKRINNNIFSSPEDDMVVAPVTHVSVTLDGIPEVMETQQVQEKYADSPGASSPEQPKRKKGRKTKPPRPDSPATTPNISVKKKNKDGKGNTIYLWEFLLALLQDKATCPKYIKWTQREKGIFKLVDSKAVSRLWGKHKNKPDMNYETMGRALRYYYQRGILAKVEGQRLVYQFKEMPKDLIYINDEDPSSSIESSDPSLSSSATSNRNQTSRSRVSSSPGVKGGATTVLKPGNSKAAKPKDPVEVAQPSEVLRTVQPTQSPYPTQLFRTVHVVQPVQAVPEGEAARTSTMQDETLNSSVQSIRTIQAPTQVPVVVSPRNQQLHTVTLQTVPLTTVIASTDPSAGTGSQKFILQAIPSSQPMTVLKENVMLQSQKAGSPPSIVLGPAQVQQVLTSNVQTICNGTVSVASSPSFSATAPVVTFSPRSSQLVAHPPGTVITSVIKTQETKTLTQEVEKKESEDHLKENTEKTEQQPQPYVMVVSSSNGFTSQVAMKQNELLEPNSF
Method in brief: as §1

EHF = biological target: T5, EHF (Homo sapiens, UniProt Q9NZC4 1-300)
T5 sequence: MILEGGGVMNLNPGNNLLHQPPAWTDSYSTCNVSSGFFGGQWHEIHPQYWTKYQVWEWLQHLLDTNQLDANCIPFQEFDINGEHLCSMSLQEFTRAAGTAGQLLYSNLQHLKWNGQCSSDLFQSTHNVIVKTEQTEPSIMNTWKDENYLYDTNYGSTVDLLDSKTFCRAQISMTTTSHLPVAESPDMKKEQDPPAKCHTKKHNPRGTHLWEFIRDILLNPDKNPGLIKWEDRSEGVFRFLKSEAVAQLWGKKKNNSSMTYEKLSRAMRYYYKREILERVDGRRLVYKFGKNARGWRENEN
Method in brief: as §1

SPI1 = SPI1 (Homo sapiens, UniProt P17947 1-270)
Method in brief: as §1

SPIB = SPIB (Homo sapiens, UniProt Q01892 1-262)
Sequence of SPIB (Q01892 whole entry): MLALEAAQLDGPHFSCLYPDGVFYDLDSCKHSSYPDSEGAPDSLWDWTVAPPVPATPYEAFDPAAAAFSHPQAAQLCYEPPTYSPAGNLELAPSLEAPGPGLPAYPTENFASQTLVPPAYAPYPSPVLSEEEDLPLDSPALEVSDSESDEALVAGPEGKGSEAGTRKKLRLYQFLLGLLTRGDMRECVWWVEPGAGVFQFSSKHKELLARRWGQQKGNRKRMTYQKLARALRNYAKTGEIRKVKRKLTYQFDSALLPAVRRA
Method in brief: as §1

ELK3 = biological target: T6, ELK3 (Homo sapiens, UniProt P41970 1-407)
T6 sequence: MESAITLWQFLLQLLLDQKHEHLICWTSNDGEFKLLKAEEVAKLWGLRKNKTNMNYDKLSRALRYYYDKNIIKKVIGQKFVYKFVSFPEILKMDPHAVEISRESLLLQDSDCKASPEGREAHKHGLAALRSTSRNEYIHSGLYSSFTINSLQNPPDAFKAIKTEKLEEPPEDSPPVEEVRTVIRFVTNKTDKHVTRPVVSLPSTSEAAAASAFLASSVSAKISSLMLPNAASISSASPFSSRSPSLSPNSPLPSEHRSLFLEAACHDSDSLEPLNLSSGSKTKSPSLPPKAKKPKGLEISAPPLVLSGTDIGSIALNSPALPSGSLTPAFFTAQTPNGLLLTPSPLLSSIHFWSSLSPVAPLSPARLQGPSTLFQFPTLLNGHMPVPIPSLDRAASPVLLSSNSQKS
Method in brief: as §1

ETV5 = ETV5 (Homo sapiens, UniProt P41161 1-510)
Sequence of ETV5 (P41161 whole entry): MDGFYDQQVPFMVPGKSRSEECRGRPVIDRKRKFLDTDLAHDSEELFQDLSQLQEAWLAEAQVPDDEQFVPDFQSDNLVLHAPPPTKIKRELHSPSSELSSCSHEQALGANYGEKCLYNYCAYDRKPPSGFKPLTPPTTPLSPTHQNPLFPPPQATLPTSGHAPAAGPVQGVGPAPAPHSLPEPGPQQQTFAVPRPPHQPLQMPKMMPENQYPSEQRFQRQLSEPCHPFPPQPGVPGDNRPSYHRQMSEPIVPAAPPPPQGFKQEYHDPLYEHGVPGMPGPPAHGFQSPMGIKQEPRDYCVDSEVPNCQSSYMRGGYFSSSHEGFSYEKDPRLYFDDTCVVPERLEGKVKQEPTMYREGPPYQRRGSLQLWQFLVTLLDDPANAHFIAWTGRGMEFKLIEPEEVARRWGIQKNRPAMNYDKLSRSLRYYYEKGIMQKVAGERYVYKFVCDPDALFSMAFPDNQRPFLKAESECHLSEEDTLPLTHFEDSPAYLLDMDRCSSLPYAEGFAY
Method in brief: as §1

**Q.** GTTGAC was tested. Which binding signal (FLI1) did it give?
**A.** 1.11 fold enrichment (6-mer frequency, TF over GST control)

**Q.** What about the binding signal (ELK1) of the same sequence?
**A.** 1.03 fold enrichment (6-mer frequency, TF over GST control)

**Q.** And the binding signal (GABPA)?
**A.** 1.19 fold enrichment (6-mer frequency, TF over GST control)

**Q.** What about the binding signal (ERG) of the same sequence?
**A.** 1.22 fold enrichment (6-mer frequency, TF over GST control)

**Q.** And the binding signal (ELF1)?
**A.** 1.2 fold enrichment (6-mer frequency, TF over GST control)

**Q.** And the binding signal (EHF)?
**A.** 1.17 fold enrichment (6-mer frequency, TF over GST control)

**Q.** And the binding signal (SPI1)?
**A.** 1.15 fold enrichment (6-mer frequency, TF over GST control)

**Q.** What about the binding signal (SPIB) of the same sequence?
**A.** 1.22 fold enrichment (6-mer frequency, TF over GST control)

**Q.** And the binding signal (ELK3)?
**A.** 1.2 fold enrichment (6-mer frequency, TF over GST control)

**Q.** And the binding signal (ETV5)?
**A.** 1.01 fold enrichment (6-mer frequency, TF over GST control)
